Measurements: article PMC5540273 (PLoS ONE, 2017)

Columns and labels:
Details in all cases: concentration: 1 μM, replicates: in singlicate; n = 1
ACVR2A = test system: ACVR2A
ACVR2B = test system: ACVR2B
ACVRL1 = test system: ACVRL1
ADCK3 = test system: T1, ADCK3
T1 construct: gene CABC1

ADCK4 = test system: ADCK4
AKT1 = test system: AKT1
AKT2 = test system: AKT2
AKT3 = test system: AKT3
ALK = test system: ALK
AMPK-alpha1 = test system: T2, AMPK-alpha1
T2 construct: gene PRKAA1

AMPK-alpha2 = test system: T3, AMPK-alpha2
T3 construct: gene PRKAA2

ANKK1 = test system: ANKK1
ARK5 = test system: T4, ARK5
T4 construct: gene NUAK1

ASK1 = test system: T5, ASK1
T5 construct: gene MAP3K5

ASK2 = test system: T6, ASK2
T6 construct: gene MAP3K6

AURKA = test system: AURKA
AURKB = test system: AURKB
AURKC = test system: AURKC
AXL = test system: AXL
BIKE = test system: T7, BIKE
T7 construct: gene BMP2K
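Note: KINOMEscan kinase panel screen.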

| Structure (SMILES) | %Inh (ACVR2A) [%] | %Inh (ACVR2B) [%] | %Inh (ACVRL1) [%] | %Inh (ADCK3) [%] | %Inh (ADCK4) [%] | %Inh (AKT1) [%] | %Inh (AKT2) [%] | %Inh (AKT3) [%] | %Inh (ALK) [%] | %Inh (AMPK-alpha1) [%] | %Inh (AMPK-alpha2) [%] | %Inh (ANKK1) [%] | %Inh (ARK5) [%] | %Inh (ASK1) [%] | %Inh (ASK2) [%] | %Inh (AURKA) [%] | %Inh (AURKB) [%] | %Inh (AURKC) [%] | %Inh (AXL) [%] | %Inh (BIKE) [%] |
| --- | --- | --- | --- | --- | --- | --- | --- | --- | --- | --- | --- | --- | --- | --- | --- | --- | --- | --- | --- | --- |
| Cc1nnc(-c2ccc3ncc(-c4ccc(S(C)=O)cc4)n3c2)o1 (stereo not shown) | 0 | 0 | 0 | 0 | 18 | 3 | 15 | 2 | 40 | 1 | 0 | 0 | 0 | 0 | 9 | 18 | 21 | 0 | 11 | 0 |
| Fc1ccc(-c2nn3c(OCC(F)(F)F)cccc3c2-c2ccncc2)cc1 [GW514784] | 0 | 0 | 0 | 18 | 46 | 0 | 0 | 0 | 0 | 0 | 0 | 25 | 0 | 0 | 0 | 0 | 0 | 0 | 0 | 11 |
| CN1c2ccc(CNc3ccc(F)cc3)cc2-c2c(cnn2C)S1(=O)=O | 1 | 0 | 0 | 2 | 5 | 0 | 0 | 0 | 8 | 0 | 13 | 0 | 6 | 0 | 3 | 0 | 21 | 0 | 11 | 0 |
| COc1cc2ncn(-c3cc(OCc4sccc4Cl)c(C(N)=O)s3)c2cc1OC [GSK448459] | 0 | 0 | 0 | 0 | 39 | 0 | 1 | 0 | 21 | 0 | 0 | 0 | 15 | 0 | 0 | 0 | 12 | 41 | 10 | 90 |
| CCc1ccnc(/C=C/c2n[nH]c3cc(Sc4ccccc4C(=O)NC)ccc23)c1 | 0 | 0 | 0 | 0 | 0 | 0 | 0 | 8 | 11 | 0 | 0 | 0 | 11 | 0 | 0 | 77 | 94.5 | 97.3 | 45 | 34 |
| COc1ccc(S(=O)(=O)NC2CCN(c3cc(C)nc(Nc4cccc(C#N)c4)n3)CC2)cc1.O=C(O)C(F)(F)F [GSK1653539] | 0 | 0 | 0 | 20 | 35 | 0 | 0 | 0 | 5 | 0 | 0 | 14 | 8 | 0 | 0 | 2 | 7 | 0 | 0 | 5 |
| CCn1cnc2c(N)ncnc21 [GW345098] | 0 | 0 | 8 | 19 | 0 | 0 | 0 | 0 | 0 | 29 | 0 | 0 | 0 | 15 | 0 | 4 | 6 | 4 | 0 | 5 |
| O=c1cc(N2CCOCC2)nc2n(Cc3cccc4ccccc34)ccn12 [GSK2333389] | 9 | 0 | 0 | 6 | 0 | 0 | 20 | 0 | 2 | 0 | 0 | 0 | 33 | 0 | 15 | 0 | 0 | 14 | 0 | 16 |
| Cc1ccc(C(=O)NCC(N)=O)cc1-n1c(C)cc(OCc2ccc(F)cc2F)c(Br)c1=O | 0 | 4 | 28 | 27 | 2 | 29 | 19 | 0 | 0 | 30 | 11 | 0 | 0 | 12 | 0 | 0 | 0 | 8 | 11 | 7 |
| O=C1Cc2cc(Nc3nc(NCc4cccc(S(=O)(=O)C(F)(F)F)c4)ncc3C(F)(F)F)ccc2N1 | 0 | 0 | 0 | 0 | 2 | 0 | 1 | 0 | 0 | 2 | 0 | 0 | 22 | 11 | 0 | 1 | 13 | 0 | 2 | 0 |
| O=C(NCCNc1ccnc(Nc2ccc(F)cc2)n1)c1cc2ccccc2s1 [GSK1379874] | 0 | 0 | 0 | 0 | 27 | 0 | 0 | 0 | 5 | 0 | 0 | 0 | 0 | 1 | 0 | 11 | 0 | 32 | 10 | 0 |
| Cc1cn2c(=O)cc(N3CCOCC3)nc2n1Cc1cccc(Cl)c1Cl [GSK2334006] | 8 | 23 | 0 | 7 | 17 | 0 | 26 | 26 | 6 | 29 | 0 | 0 | 14 | 1 | 3 | 0 | 26 | 44 | 0 | 27 |
| CC(=O)Nc1ccc(COc2ccc(Nc3ccnc4cc(-c5ccccn5)ccc34)cc2)cc1.Cl [GW440148] | 0 | 59 | 3 | 18 | 26 | 0 | 15 | 0 | 6 | 0 | 11 | 8 | 18 | 10 | 0 | 14 | 67 | 46 | 1 | 8 |
| CC(C)Oc1ccc2c(-c3ccnc(Nc4ccc(N5CCN(C)CC5)cc4)n3)cnn2n1 [GW696155] | 0 | 0 | 0 | 20 | 83 | 0 | 0 | 0 | 42 | 41 | 52 | 20 | 95.5 | 0 | 0 | 98.6 | 70 | 75 | 74 | 99.8 |
| NS(=O)(=O)c1cccc(-c2ccc3nccc(-c4cccc(S(N)(=O)=O)c4)c3c2)c1 [GW867253] | 0 | 0 | 0 | 0 | 10 | 2 | 0 | 10 | 0 | 0 | 6 | 0 | 0 | 0 | 0 | 19 | 45 | 0 | 0 | 0 |
| CN(C1=C(c2ccccc2)C(=O)NC1=O)c1ccccc1 [SB-334860] | 0 | 4 | 0 | 12 | 15 | 0 | 23 | 0 | 0 | 0 | 23 | 9 | 42 | 12 | 0 | 21 | 10 | 0 | 0 | 0 |
| COc1ccc(Nc2nccc(N3CCC(NC(=O)Nc4cccc(C(C)=O)c4)C3)n2)cc1 (stereo not shown) [GSK1379731] | 0 | 11 | 0 | 0 | 11 | 0 | 0 | 0 | 15 | 0 | 0 | 0 | 50 | 0 | 0 | 0 | 0 | 40 | 9 | 30 |
| Fc1ccc(-c2ncn(CCCN3CCOCC3)c2-c2cccnc2)cc1 [SB-211743] | 0 | 0 | 6 | 1 | 0 | 0 | 0 | 10 | 0 | 4 | 12 | 0 | 12 | 0 | 0 | 15 | 31 | 5 | 0 | 0 |
| COC(=O)Nc1nc2cc(Oc3ccc(NC(=O)Nc4cc(F)ccc4F)cc3)ccc2[nH]1.Cl [GW701424] | 0 | 0 | 0 | 7 | 40 | 0 | 4 | 0 | 28 | 0 | 8 | 12 | 0 | 13 | 0 | 0 | 94.5 | 50 | 93.5 | 3 |
| NS(=O)(=O)CCc1cccc(Nc2nccc(-c3c(-c4cccc(NC(=O)c5c(F)cccc5F)c4)nn4ccccc34)n2)c1 [GSK336735] | 0 | 37 | 0 | 9 | 42 | 0 | 16 | 0 | 24 | 20 | 33 | 83 | 84 | 2 | 0 | 93.5 | 81 | 72 | 90.5 | 27 |
